The campaign covered roughly 310,000 compounds. About 14,000 (4.5%) showed an effect of 50% or more. The effect is printed as a negative number. For the sample, strong results were picked, then their nearest neighbours and some compounds at random.
target: human ether-à-go-go-related gene (hERG) potassium channel (human, UniProt Q12809); assay: primary screen, population patch clamp on CHO cells stably expressing hERG; higher = less effect of the substance
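Note: peak tail current of the secondary pulse compared with the same well before compound.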

human ether-à-go-go-related gene (hERG) potassium channel, sequence (Q12809 whole entry, looked up): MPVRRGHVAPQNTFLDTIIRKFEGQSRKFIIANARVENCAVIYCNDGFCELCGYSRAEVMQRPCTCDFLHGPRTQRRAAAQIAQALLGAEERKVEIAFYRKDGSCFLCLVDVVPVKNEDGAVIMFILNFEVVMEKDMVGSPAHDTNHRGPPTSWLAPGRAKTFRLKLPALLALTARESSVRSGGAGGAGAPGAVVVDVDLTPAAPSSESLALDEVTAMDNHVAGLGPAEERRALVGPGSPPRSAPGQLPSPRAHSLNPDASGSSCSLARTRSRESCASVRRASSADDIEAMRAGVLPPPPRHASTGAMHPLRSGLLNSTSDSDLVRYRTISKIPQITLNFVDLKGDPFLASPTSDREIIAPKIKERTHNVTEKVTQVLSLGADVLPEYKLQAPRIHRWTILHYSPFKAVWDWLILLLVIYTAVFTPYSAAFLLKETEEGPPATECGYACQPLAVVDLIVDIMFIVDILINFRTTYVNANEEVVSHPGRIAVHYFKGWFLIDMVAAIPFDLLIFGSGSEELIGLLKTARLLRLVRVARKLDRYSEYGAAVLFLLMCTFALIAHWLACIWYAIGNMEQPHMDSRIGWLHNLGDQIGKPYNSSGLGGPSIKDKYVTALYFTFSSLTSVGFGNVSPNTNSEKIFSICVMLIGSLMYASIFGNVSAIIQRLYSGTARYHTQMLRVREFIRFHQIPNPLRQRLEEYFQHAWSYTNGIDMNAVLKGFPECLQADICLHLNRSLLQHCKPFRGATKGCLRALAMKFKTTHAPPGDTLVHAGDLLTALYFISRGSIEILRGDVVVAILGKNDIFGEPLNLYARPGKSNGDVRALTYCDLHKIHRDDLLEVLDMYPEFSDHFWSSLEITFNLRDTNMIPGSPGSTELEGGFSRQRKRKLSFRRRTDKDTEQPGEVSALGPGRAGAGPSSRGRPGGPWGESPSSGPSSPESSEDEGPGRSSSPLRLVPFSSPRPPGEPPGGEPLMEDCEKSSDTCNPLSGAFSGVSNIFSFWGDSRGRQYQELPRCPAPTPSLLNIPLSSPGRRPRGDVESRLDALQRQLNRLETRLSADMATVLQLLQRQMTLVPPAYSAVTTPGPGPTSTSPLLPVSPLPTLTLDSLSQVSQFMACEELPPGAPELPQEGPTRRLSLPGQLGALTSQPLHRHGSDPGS

Structure (SMILES)	hERG current change (%, negative = inhibition) at 10uM [%]
Cc1cc(C(=O)N/N=C/c2c[nH]c3ccccc23)cs1	-8.33
Cc1nonc1OCCN1CCN(c2ccc([N+](=O)[O-])cc2)CC1	-98.3
O=C1OCC(CO)(CO)N=C1NNc1ccc(Cl)c(Cl)c1	8.16
OC(CN1CCN(c2ccccc2Cl)CC1)c1ccccc1 (stereo not drawn)	-42.3
COc1ccc(S(=O)(=O)N2N=C(c3ccc(NS(C)(=O)=O)cc3)CC2c2ccco2)cc1 (stereo not drawn)	-74.2
CCO[C@H]1OC(C(=O)NCc2ccccc2)=C[C@@H](c2cn(C(C)=O)c3ccccc23)[C@@H]1CCCO	-64.3
COC(=O)c1cccc(NC(=O)C23CC4CC(C2)CC(n2cncn2)(C4)C3)c1	-25.4
O=C(Nc1ccc(Nc2ccccc2)cc1)c1cc([N+](=O)[O-])ccc1Cl	11.2
COC(=O)C1=C(c2ccc(OC)c(OC)c2)C[C@@H]2CC[C@H]1N2C(=O)NCCCOC(C)C	15.3
Cc1cc(OCC#N)nc(N)n1	3.69
CC(=O)N1CCC(C(=O)NC2CCCc3c2cnn3-c2cc(F)cc(F)c2)CC1 (stereo not drawn)	-4.52
N=c1c2c(-c3ccccc3)c(-c3ccccc3)n(Cc3ccccc3)c2ncn1CCO	-37.6
CCc1ccc(NC(=O)c2ccc3c(=O)n4c(nc3c2)CCCCC4)cc1	-46.8
Cc1cccc(NC(=O)CNC(=O)c2ccc(-n3cncn3)c([N+](=O)[O-])c2)c1C	-9.18
COc1ccc(-n2c(C)c(C)c3c(NCCN(C)C)ncnc32)cc1	-32.4
CCCN1CCN(c2ccc(S(N)(=O)=O)cc2[N+](=O)[O-])CC1	-31.4
Cc1ccc(N2CCN(CCCN3C(=O)C4CCCN4C3=O)CC2)cc1.Cl (stereo not drawn)	-7.45
O=C(C1=C[C@H](c2ccc(C(F)(F)F)cc2)C[C@H](OCc2ccc(CO)cc2)O1)N1CCN(Cc2ccccc2)CC1	-15.2
CCNC(=O)CSc1nnc(-c2cc(-c3ccc(Cl)cc3)nc3ccccc23)o1	-82.3
CN(C)C=O.COc1ccccc1NC(=O)C1=C(C)NC(=O)NC1c1ccccc1[N+](=O)[O-] (stereo not drawn)	7.42
CN1CCN(/N=C/c2nc(-c3ccccc3)n3ccccc23)CC1	-19.9
C/C(=N\NC(=O)c1ccccc1O)C1C(=O)c2ccccc2C1=O	-0.25
COc1ccc(N2CCN(C(=O)CCc3nnc4ccc(N5CCCC5)nn34)CC2)cc1	-7.68
O=C(Nc1c2c(nn1-c1ccccc1)CS(=O)C2)c1ccc(Br)o1 (stereo not drawn)	1.07
CC(C)(C)c1ccc(/C=N/NC(=O)C[n+]2ccccc2)cc1.[Cl-]	26
CN(Cc1ccccc1)C(=O)c1ccc(NC(=O)Cc2cccc(NC(=O)C3CCN(C(=O)C4CCCCC4)CC3)c2)cc1	8.47
OCCCNc1c2ccccc2nc2ccccc12	-65.6

Structure (SMILES)	hERG current change (%, negative = inhibition) at 10uM [%]
O=C(NC(=S)Nc1nc(-c2ccc([N+](=O)[O-])cc2)cs1)c1ccco1	16.5
CCc1noc(C)c1C(=O)N1CCCC(CCC(=O)NCc2cccc(OC)c2)C1 (stereo not drawn)	20.2
Cc1ccc(CNC(=O)Cn2cnc(S(=O)(=O)N3CCCCC3)c2)o1	-2.35
Cc1ccc(CNC(=O)CCC2CCCN(Cc3c(C)nn(C(C)C)c3C)C2)o1 (stereo not drawn)	-16.6
O=C(O)Cc1nc2nc3c(c(=O)n2[nH]1)CCCC3	16.3
Cn1c(=O)c2c(nc(N3CCN(C(=O)c4ccco4)CC3)n2CCSc2ncccn2)n(C)c1=O	-57.4
CCC1CCCCN1C(=O)CCc1nnc(C2CCCCC2)o1 (stereo not drawn)	-55
CC(=O)NCCc1ccc(S(=O)(=O)NCc2ccc3c(c2)OCO3)cc1	2.45
CC(C)(C)C1=C(C#N)C(c2cccnc2)C(C#N)=C(N)O1 (stereo not drawn)	4.42
CCOc1ccc(CN2CCN(Cc3cnc(N4CCOCC4)s3)CC2CCO)cc1 (stereo not drawn)	-39.8
CCOC(=O)c1ccc(S(=O)(=O)N2CCC(C(=O)NCc3ccccc3OC)CC2)cc1	-22.5
COc1ccc(C2CC(c3ccc(F)cc3)n3nc(NC(=O)c4ccco4)nc3N2)cc1 (stereo not drawn)	-60.3
Cn1c(=O)n(C)c2cc(NC(=O)COc3ccc(F)cc3F)ccc21	-13.6
CCc1ccc(C2C(=O)c3ccccc3C2=O)cc1	-3.18
COc1ccc2cc(CN(CC3CCCO3)S(=O)(=O)c3ccc(C(C)=O)cc3)c(=O)[nH]c2c1 (stereo not drawn)	-11.4
O=C(Nc1ccc(CN2CCCCC2)cc1)c1c(F)c(F)c(F)c(F)c1F	-56.5
O=C(NNc1cccc([N+](=O)[O-])c1)/C(=C\c1cccnc1)NC(=O)c1ccccc1	-30.6
COc1ccc(C(=O)NC(=S)NCc2cccnc2)cc1OC	-57.3
CN(CC(=O)Nc1ccc(Cl)cc1)C(=O)COc1ncnc2ccccc12	-8.52
O=C(c1ccc([N+](=O)[O-])cc1)N1CCN(C(=O)c2cccs2)CC1	-70.3
CN(C)S(=O)(=O)c1ccc(N2CCCC2)c(C(=O)Nc2ccc(Br)cc2F)c1	3.03
Cn1c(N)c(C(=O)COC(=O)C23CC4CC(CC(C4)C2)C3)c(=O)n(C)c1=O	-22.6
O=C1CC(c2ccccc2)CN1C(=O)c1cncc(Br)c1 (stereo not drawn)	5.75
CC1CCCCC1NCC(=O)NCc1ccc(F)cc1.O=C(O)C(=O)O (stereo not drawn)	-8.33
CCCc1cc(C(=O)NNC(=S)NCC)c2ccccc2n1	18.1
CCCN1C2CCCC1CC(NC(=O)c1cccc(Cl)c1)C2 (stereo not drawn)	-38.9
COc1ccc(CCNC(=O)Cn2nnc3ccccc3c2=O)cc1	9.17

Reference: article PMC4336329 (PLoS ONE, 2015)
